High-throughput results (PubChem)
proKLK7 act – proKLK7 zymogen activators, primary screen, biochemical, fluorescence intensity; Kallikrein-7 (Homo sapiens), P49862; purified proKLK7, EDANS-DABCYL substrate fluorescence; 100% is mature enzyme control, 0% vehicle; activation, % at 7 µM; 370,000 compounds, 0.9% hits; AID 652039, 2013;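 active = activation above the mean of all tested compounds plus 3 SD, computed per campaign excluding outliers beyond control limits, cut at about 13% in these data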
PLCg1 inh – PLC-gamma1 enzyme inhibitors, primary screen, biochemical, fluorescence, purified enzyme; 370,000 compounds, 0.84% hits; inhibition, % at 12.2 µM; fluorogenic substrate; AID 720700, 2013; 1-phosphatidylinositol 4,5-bisphosphate phosphodiesterase gamma-1 (Homo sapiens), P19174; in the data active = inhibition above about 9.5%
ADAM17 inh – ADAM17 inhibitors, primary screen, biochemical, QFRET | recombinant ADAM17, EDANS/DABCYL FRET peptide cleavage | inhibition, % at 6.95 µM | 370,000 compounds, 0.83% hits | AID 720648, 2013;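 active = inhibition above the mean of compounds lying between control limits plus 3 SD, set per campaign, cut at about 8.5% in these data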
PLCb3 inh – human PLC-beta3 inhibitors, primary screen, biochemical, fluorescence. Purified PLC-beta3, fluorogenic substrate. inhibition, % at 12.2 µM. 370,000 compounds, 0.18% hits. AID 720704, 2013; in the data active = inhibition above about 11%
ADAM10 inh – human ADAM10 inhibitors, primary screen, biochemical, QFRET, HTS. inhibition, % at 7 µM. recombinant ADAM10, EDANS/DABCYL FRET peptide cleavage, 3 h. 370,000 compounds, 0.62% hits;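 active = inhibition above a per-campaign cutoff equal to the mean of compounds falling between control-based bounds plus 3 SD, cut at about 20% in these data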
ADAM10 confirm – human ADAM10 inhibitors, confirmation, biochemical, QFRET, triplicate; shares compounds with ADAM10 inh; ADAM10 QFRET peptide cleavage, EDANS fluorescence; inhibition, % at 6.95 µM; 2,100 compounds, 1% hits; AID 743208, 2013;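 active = inhibition above about 20% chosen separately for each screening run, limit read from the data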
ADAM17 counter – ADAM17 inhibitors, counter-screen for ADAM10 exosite inhibitor project, biochemical, QFRET, high throughput; ADAM17 QFRET peptide cleavage, EDANS fluorescence; shares compounds with ADAM10 inh; 2,100 compounds, 0.5% hits; inhibition, % at 6.95 µM;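 active = mean triplicate inhibition above the solvent-only control wells' mean plus 3 SD, cut at about 12% in these data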
Numbers stand for hits. In the library only some 2.9% were active in any assay of this set; here they are far more common.

How did CC(Oc1ccc2c3c(c(=O)oc2c1)CCC3)C(=O)NCc1ccccn1 (stereo not given) do in these assays?
proKLK7 act: inactive; PLCg1 inh: inactive; ADAM17 inh: inactive; PLCb3 inh: inactive; ADAM10 inh: inactive

What do the screens show for `CCOP(=O)(OCC)C(NC(=O)Nc1ccc(Cl)c(Cl)c1)c1ccccc1` (stereo not given)?
proKLK7 act: inactive; PLCg1 inh: inactive; ADAM17 inh: inactive; PLCb3 inh: inactive; ADAM10 inh: 22; ADAM10 confirm: inactive; ADAM17 counter: inactive

How did CCCSC1=C(C#N)C(c2cccs2)C(C(=O)Nc2ccccc2)=C(C)N1 (stereo not given) do in these assays?
proKLK7 act: inactive; PLCg1 inh: inactive; ADAM17 inh: inactive; PLCb3 inh: inactive; ADAM10 inh: 28; ADAM10 confirm: 22; ADAM17 counter: inactive

Results for C=C(C)COc1ccc(-c2[nH]ncc2Oc2cccc(OC)c2)c(O)c1 ?
proKLK7 act: inactive; PLCg1 inh: inactive; ADAM17 inh: inactive; PLCb3 inh: inactive; ADAM10 inh: 27; ADAM10 confirm: inactive; ADAM17 counter: inactive

Results for O=S1(=O)c2ccc(N3CCSCC3)cc2Oc2ccccc2CN1Cc1cn(Cc2ccc(C(F)(F)F)cc2)nn1 ?
proKLK7 act: inactive; PLCg1 inh: inactive; ADAM17 inh: inactive; PLCb3 inh: inactive; ADAM10 inh: 20; ADAM10 confirm: inactive; ADAM17 counter: inactive

How did COc1ccc(/C=N/Nc2ccc(C(=O)O)cc2)cc1Br do in these assays?
proKLK7 act: inactive; PLCg1 inh: inactive; ADAM17 inh: inactive; PLCb3 inh: inactive; ADAM10 inh: inactive

Results for O=C(Nc1ccc([N+](=O)[O-])cc1)N1CCc2ccccc2C1 ?
proKLK7 act: inactive; PLCg1 inh: inactive; ADAM17 inh: inactive; PLCb3 inh: inactive; ADAM10 inh: 22; ADAM10 confirm: inactive; ADAM17 counter: inactive

What do the screens show for `COc1cccc(-c2csc(N3CCN(CC(=O)NNC(=O)c4ccc(Cl)cc4)CC3)n2)c1`?
proKLK7 act: inactive; PLCg1 inh: inactive; ADAM17 inh: inactive; PLCb3 inh: inactive; ADAM10 inh: 20; ADAM10 confirm: inactive; ADAM17 counter: inactive

How did COc1cc2c(C#CCCO)c(-c3ccsc3)oc(=O)c2cc1OC do in these assays?
proKLK7 act: inactive; PLCg1 inh: inactive; ADAM17 inh: inactive; PLCb3 inh: inactive; ADAM10 inh: inactive

How did CCN(c1ccccc1)S(=O)(=O)c1cc(C(=O)Nc2ccc(F)c(F)c2)ccc1F do in these assays?
proKLK7 act: inactive; PLCg1 inh: inactive; ADAM17 inh: inactive; PLCb3 inh: inactive; ADAM10 inh: 26; ADAM10 confirm: inactive; ADAM17 counter: inactive

What do the screens show for `O=C1CN(C(=O)COC(=O)[C@@H]2CC(O)CN2S(=O)(=O)c2ccc(Cl)cc2)c2ccccc2N1` (stereo not given in full)?
proKLK7 act: inactive; PLCg1 inh: inactive; ADAM17 inh: inactive; PLCb3 inh: inactive; ADAM10 inh: inactive

What do the screens show for `Cc1ccc(S(=O)(=O)NCCC(=O)Nc2ccc(Cl)c(Cl)c2)cc1C`?
proKLK7 act: inactive; PLCg1 inh: inactive; ADAM17 inh: inactive; PLCb3 inh: inactive; ADAM10 inh: inactive

How did O=C(CNC(=O)c1nc[nH]c1C(=O)N1CCc2ccccc2C1)OCc1ccccc1 do in these assays?
proKLK7 act: inactive; PLCg1 inh: inactive; ADAM17 inh: inactive; PLCb3 inh: inactive; ADAM10 inh: 22.3; ADAM10 confirm: inactive; ADAM17 counter: inactive

How did O=[N+]([O-])c1ccc(Nc2ccc(F)cc2)cc1 do in these assays?
proKLK7 act: inactive; PLCg1 inh: inactive; ADAM17 inh: inactive; PLCb3 inh: inactive; ADAM10 inh: inactive

What do the screens show for `CCOC(=O)C(=NC1CCCCC1)NNc1cccc(C(F)(F)F)c1`?
proKLK7 act: inactive; PLCg1 inh: inactive; ADAM17 inh: inactive; PLCb3 inh: inactive; ADAM10 inh: inactive

Results for CC(C)C[C@H](NC(=O)c1[nH]cnc1C(=O)N[C@H](C)c1ccccc1)C(=O)OC(C)(C)C ?
proKLK7 act: inactive; PLCg1 inh: inactive; ADAM17 inh: inactive; PLCb3 inh: inactive; ADAM10 inh: 25.4; ADAM10 confirm: inactive; ADAM17 counter: inactive

What do the screens show for `O=C(COC(=O)CCc1c[nH]c2ccccc12)NC(c1ccccc1)c1ccccc1`?
proKLK7 act: inactive; PLCg1 inh: inactive; ADAM17 inh: inactive; PLCb3 inh: inactive; ADAM10 inh: 24; ADAM10 confirm: inactive; ADAM17 counter: inactive

Results for CC(C)COc1ccc(CNC(=S)Nc2ccccc2)cc1Cl ?
proKLK7 act: inactive; PLCg1 inh: inactive; ADAM17 inh: inactive; PLCb3 inh: inactive; ADAM10 inh: 21; ADAM10 confirm: inactive; ADAM17 counter: inactive

What do the screens show for `COc1cccc(C2c3c(-c4cc(Cl)c(C)cc4O)n[nH]c3C(=O)N2Cc2cccnc2)c1` (stereo not given)?
proKLK7 act: inactive; PLCg1 inh: inactive; ADAM17 inh: inactive; PLCb3 inh: inactive; ADAM10 inh: inactive

Results for COc1ccc(-c2csc(N3N=C(C)C(C)C3=O)n2)cc1 (stereo not given) ?
proKLK7 act: inactive; PLCg1 inh: inactive; ADAM17 inh: inactive; PLCb3 inh: inactive; ADAM10 inh: inactive

What do the screens show for `COC(=O)c1sc(-c2ccc(Cl)cc2)cc1NC(=O)c1ccccc1C(=O)O`?
proKLK7 act: inactive; PLCg1 inh: inactive; ADAM17 inh: inactive; PLCb3 inh: inactive; ADAM10 inh: inactive

What do the screens show for `COc1ccc(S(=O)(=O)NCc2ccncc2)cc1NC(=O)c1ccccc1C`?
proKLK7 act: inactive; PLCg1 inh: inactive; ADAM17 inh: inactive; PLCb3 inh: inactive; ADAM10 inh: inactive

How did COc1ccc(CN(C)CC(=O)NC(=O)NC2CCCCC2)cc1 do in these assays?
proKLK7 act: inactive; PLCg1 inh: inactive; ADAM17 inh: inactive; PLCb3 inh: inactive; ADAM10 inh: 21; ADAM10 confirm: inactive; ADAM17 counter: inactive

How did CN(C)C(=O)CSc1ccc(S(=O)(=O)N2CCCC2)cn1 do in these assays?
proKLK7 act: inactive; PLCg1 inh: inactive; ADAM17 inh: inactive; PLCb3 inh: inactive; ADAM10 inh: inactive
